Several values for one entry are separate records, joined by “and”; a condition that tells them apart may be missing. Equal values may be shown once. In all, about 5,300 compounds were measured (“PER2::LUC luminescence relative to vehicle control”: median about 0.96, highest 2% from about 1.3 on). This excerpt belongs to a sample that is enriched for the highest values.

For this test, the system named is mPer2Luc MEF. Nature of the test: PER2::LUC luminescence relative to vehicle control (fold of vehicle); higher = higher PER2::LUC reporter signal. The settings on record: 10 µM. An outline of the steps:
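The value is PER2::LUC luminescence expressed as fold of vehicle control. Mouse embryonic fibroblasts carrying the mPer2Luc reporter were seeded at ~3000 cells per well in 384-well plates and grown in DMEM with 10% FBS at 37 °C and 5% CO2. Compounds from commercial libraries were added at 10 μM 48 h after seeding, and luminescence was read with the ONE-Glo luciferase assay system 24 h and 30 h after treatment, followed by an alamarBlue viability assay.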

Regarding `O=c1oc2ccc(O)cc2c2c1NCCC2`, the “PER2::LUC luminescence” value was 0.764 (time after treatment 24 h) and 1.05 (time after treatment 30 h).
With `NC(=O)c1ncn([C@@H]2O[C@H](CO)[C@@H](O)[C@H]2O)c1N`, the “PER2::LUC luminescence” value is 1.32 and 0.733 (time after treatment 24 h); 1.18 and 0.988 (time after treatment 30 h).
Take `O=C1Cc2c([nH]c3ccc(Br)cc23)-c2ccccc2N1`: the “PER2::LUC luminescence” value (time after treatment 24 h) came to 1.15 and the “PER2::LUC luminescence” value (time after treatment 30 h) was 1.88.
On to `CC1=CC(=O)CC(C)(C)C1(O)/C=C/C(C)=C\C(=O)O` (racemic), for which the “PER2::LUC luminescence” value turned out to be 1.01 (time after treatment 24 h) and 1.02 (time after treatment 30 h).
The matching figures for `Oc1ccccc1NCc1ccccn1`: 0.921 and 1.05.
For `CCN(CC)C(=O)C(c1ccccc1)N1CCN(c2ccc(NC(=O)c3ccccc3-c3cccnc3)cc2F)CC1` (configuration not stated) the same measures were 0.968 and 1.09.
For `COCCCOc1ccnc(C[S+]([O-])c2nc3ccccc3[nH]2)c1C` (configuration not stated), the “PER2::LUC luminescence” value by setting is: (time after treatment 24 h) 1.15 and 1.39 and 1.44; (time after treatment 30 h) 1.12 and 1.68 and 1.47.
For `COc1ccc2[nH]c([S@@+]([O-])Cc3ncc(C)c(OC)c3C)nc2c1`, the “PER2::LUC luminescence” value reads like this: (time after treatment 24 h) 1.02 and 1.01 and 1.11; (time after treatment 30 h) 1.01 and 0.923 and 1.08.
On to `C=C1/C(=C\C=C2/CCC[C@]3(C)[C@@H]([C@H](C)CC[C@@H](O)C(C)(C)O)CC[C@@H]23)C[C@@H](O)C[C@@H]1O`, for which the “PER2::LUC luminescence” value is 0.999 (time after treatment 24 h) and 0.835 (time after treatment 30 h).
With `CC1(C)[C@@H](OC(=O)CCC(=O)O)CC[C@]2(C)[C@H]3C(=O)C=C4[C@@H]5C[C@@](C)(C(=O)O)CC[C@]5(C)CC[C@@]4(C)[C@]3(C)CC[C@@H]12`, the “PER2::LUC luminescence” value runs as follows: (time after treatment 24 h) 0.965 and 0.646; (time after treatment 30 h) 0.891 and 1.01.
For the compound `CC(C)c1cc2c(cc1S(=O)(=O)O)[C@@]1(C)CCC[C@@](C)(C(=O)O)[C@@H]1CC2`, the “PER2::LUC luminescence” value by setting is: (time after treatment 24 h) 1.03; (time after treatment 30 h) 1.
For `CC(C)NCC(O)COc1ccc(CC(N)=O)cc1` (configuration not stated), the “PER2::LUC luminescence” value is, setting by setting: (time after treatment 24 h) 1.26; (time after treatment 30 h) 1.06.
As for `O=C1c2ccccc2C(=O)C1c1ccc(Br)cc1`, the “PER2::LUC luminescence” value runs as follows: (time after treatment 24 h) 0.477; (time after treatment 30 h) 0.974.
Consider `CC(C)CCCC(C)C1CCC2C3CCC4CC(O)CCC4(C)C3CCC12C` (configuration not stated), for which the “PER2::LUC luminescence” value is, setting by setting: (time after treatment 24 h) 0.978; (time after treatment 30 h) 0.951.
For `CC1=C(/C=C/C(C)=C\C=C\C(C)=C\C(=O)O)C(C)(C)CCC1` the same measures were 2.08 and 1.87.
For the compound `CCCCCCCCCCCCCCCC(=O)OC/C=C(C)/C=C/C=C(C)/C=C/C1=C(C)CCCC1(C)C`, the “PER2::LUC luminescence” value reads like this: (time after treatment 24 h) 0.929 and 0.69; (time after treatment 30 h) 0.976 and 0.869.
As to `OC[C@H]1O[C@@H](O[C@H]2[C@H](O)[C@@H](O)[C@@H](O)O[C@@H]2CO)[C@H](O)[C@@H](O)[C@@H]1O`, the “PER2::LUC luminescence” value reads like this: (time after treatment 24 h) 0.982; (time after treatment 30 h) 0.927.
The matching figures for `O=C(Nc1cccc(Cl)c1)c1ccccn1`: 1.65 and 1.48.
For `O=C(Nc1ccc(Cl)cc1CN1C(=O)c2ccccc2C1=O)c1ccccc1O` the same measures were 1.03 and 1.02.
With `CC(Oc1ccc(Oc2cnc3ccc(Cl)cc3n2)cc1)C(=O)O` (configuration not stated), the “PER2::LUC luminescence” value is, setting by setting: (time after treatment 24 h) 1.14; (time after treatment 30 h) 1.05.
The matching figures for `CC[C@@H](C)[C@@H](O)[C@H](C)C(=O)[C@H](C)/C=C(\C)C[C@H](C)[C@@H]1OC(=O)[C@H]1CC`: 1.06 and 0.925.
Regarding `COc1cccc(C(=O)NCCN2CCN(c3ccc(Cl)cc3)CC2)c1`, the “PER2::LUC luminescence” value reads like this: (time after treatment 24 h) 0.833; (time after treatment 30 h) 0.96.
For `FC(F)(F)c1ccc(Nc2nc(-c3c(C(F)(F)F)nc4ccccn34)cs2)cc1` the same measures were 0.269 and 0.305.
For `O=C(OOC(=O)c1ccccc1)c1ccccc1` the same measures were 1.2 and 0.843.
For the compound `CCCC(=O)NCCc1c(I)[nH]c2ccc(OC)cc12`, the “PER2::LUC luminescence” value was found to be 0.668 (time after treatment 24 h) and 0.814 (time after treatment 30 h).
For `CC[N+](CC)(CC(=O)Nc1c(C)cccc1C)Cc1ccccc1` the same measures were 0.988 and 0.901.
For `COc1ccc(-c2oc3ccccc3c(=O)c2OC)cc1` the same measures were 0.987 and 1.2.
The matching figures for `O=C(Nc1ccc(C(F)(F)F)cn1)c1cccc2cccnc12`: 1.02 and 1.03.
Regarding `Clc1ccc(COC(Cn2ccnc2)c2ccc(Cl)cc2Cl)cc1` (configuration not stated), the “PER2::LUC luminescence” value is 1.26 and 1.03 (time after treatment 24 h); 1.35 and 1.25 (time after treatment 30 h).
For `CCCCC(=O)O[C@]1(C(=O)CO)[C@@H](C)C[C@H]2[C@@H]3CCC4=CC(=O)C=C[C@]4(C)[C@@]3(F)[C@@H](O)C[C@@]21C`, the “PER2::LUC luminescence” value is 0.684 and 0.795 (time after treatment 24 h); 1.37 and 1.15 (time after treatment 30 h).
In the case of `CCCCC[C@H](O)/C=C/[C@@H]1[C@@H](C/C=C\CCCC(=O)O)[C@H](O)C[C@H]1O`, the “PER2::LUC luminescence” value by setting is: (time after treatment 24 h) 1.1; (time after treatment 30 h) 1.1.
As for `CCCCOc1ccc(CC(=O)NO)cc1`, the “PER2::LUC luminescence” value (time after treatment 24 h) stood at 1.01 and the “PER2::LUC luminescence” value (time after treatment 30 h) turned out to be 1.01.
Turning to `CNCc1ccc(C)c(NC(=O)c2ccc(Nc3nc(-c4ccccc4)c4ccccc4n3)cc2)c1`, the “PER2::LUC luminescence” value turned out to be 0.439 (time after treatment 24 h) and 0.475 (time after treatment 30 h).
The matching figures for `O=c1cc(-c2ccccc2)oc2cc(O)ccc12`: 1.48 and 1.84.
For `CCOC(=O)c1cc(OC)c(OC)cc1NC(=O)c1cc(OC)c(OC)c(OC)c1` the same measures were 1.08 and 1.16.
`CC1(C)[C@@H](O)CC[C@]2(C)[C@H]3C(=O)C=C4[C@@H]5C[C@@](C)(C(=O)O)CC[C@]5(C)CC[C@@]4(C)[C@]3(C)CC[C@@H]12`: the “PER2::LUC luminescence” value is 1.22 and 0.966 (time after treatment 24 h); 1.5 and 0.907 (time after treatment 30 h).

The values above are taken from the supplement of paper PMC9334596.
